Screening results (PubChem)
PPC-1+TRAIL kill: compounds killing PPC-1 cancer cells with TRAIL present (potentiator screen, no TRAIL-free arm); PPC-1 cells + TRAIL, ATPLite viability luminescence; cell killing (% activity), % at 4 µM or 5 µM; 220,000 compounds, 0.41% hits; AID 1443;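 active means cell killing above 50% in the first pass at 4 µM, then a duplicate retest at 5 µM averaging 50% or more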;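 further: plate controls were cells with TRAIL plus DMSO for no effect and medium-only wells lacking cells for full effect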
TRAIL sens C8: caspase-8 TRAIL sensitization | NB7+C8 cells + TRAIL, ATPlite viability luminescence | inhibition (viability loss, TRAIL sensitization), % at 10 µM | 360,000 compounds, 1% hits;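 active means compounds causing at least 50% loss of cell viability in the single-dose screen, relative to plate controls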
SENP7 inh: blocks the human protease SENP7; recombinant SENP7, Z-RLRGG-aminoluciferin luminescence, 40 min; 330,000 compounds, 1.5% hits; inhibition, % at 5 µM;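 active means inhibition above about 50% at the single test dose, limit read from the data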;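 further: plate controls were DMSO with enzyme for no effect and no enzyme buffer wells for full effect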
Target sequence (Q9BQF6 706-1050 limits assumed): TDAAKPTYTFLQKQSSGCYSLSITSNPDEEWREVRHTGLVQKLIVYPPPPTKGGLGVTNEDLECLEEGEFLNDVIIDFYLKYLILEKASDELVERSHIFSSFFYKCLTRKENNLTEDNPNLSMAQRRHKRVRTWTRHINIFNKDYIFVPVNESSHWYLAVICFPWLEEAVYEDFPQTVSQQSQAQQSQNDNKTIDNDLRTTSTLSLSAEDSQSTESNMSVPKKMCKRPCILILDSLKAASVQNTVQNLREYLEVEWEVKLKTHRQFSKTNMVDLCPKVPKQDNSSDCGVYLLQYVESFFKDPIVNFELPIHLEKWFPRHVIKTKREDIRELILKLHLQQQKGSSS
SENP6 inh: inhibitors of human SENP6 protease; 330,000 compounds, 1.8% hits; inhibition, % at 10 µM; Recombinant SENP6 catalytic domain, aminoluciferin luminescence;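 active means inhibition above about 50% at the single tested dose, limit read from the data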;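 further: plate controls were DMSO wells with enzyme for no effect and DMSO wells lacking enzyme for full effect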
SENP8 block-1: blocks human SENP8 cleavage of Nedd8 substrate; Q96LD8; AID 602440; recombinant SENP8, Nedd8 substrate fluorescence; 360,000 compounds, 0.64% hits; inhibition, % at 20 µM; in the data active means inhibition mostly above about 40%, no sharp cut-off; inactive means mostly below about 27%
SENP8 block-2: inhibitors of human SENP8 protease. purified SENP8, Z-RLRGG-aminoluciferin cleavage, luminescence. Q96LD8. 330,000 compounds, 1.2% hits. AID 2540. inhibition, % at 10 µM; in the data active means inhibition above about 50%
SENP8 conf: human SENP8 inhibition, confirmed; shares compounds with SENP7 inh; Recombinant SENP8, Z-RLRGG-aminoluciferin luminescence, 60 min; inhibition, % at 12.5 µM; 6,200 compounds, 40% hits;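 active means mean inhibition across replicates above about 50%, limit read from the data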
SENP6 confirm: confirmation of human SENP6 protease inhibitors; shares compounds with SENP7 inh; recombinant SENP6, Z-RLRGG-aminoluciferin luminescence; inhibition, % at 12.5 µM; 6,200 compounds, 58% hits; AID 488915
SENP7 conf: human SENP7 inhibition, confirmed | inhibition, % at 12.5 µM | AID 488917 | 6,200 compounds, 69% hits | shares compounds with SENP7 inh | recombinant SENP7, Z-RLRGG-aminoluciferin luminescence, 40 min
Casp3 SENP sel: inhibits human caspase-3 in SENP selectivity test; shares compounds with SENP7 inh; purified caspase-3, Z-DEVD-aminoluciferin luminescence, 60 min; inhibition, % at 12.5 µM; 6,200 compounds, 60% hits; AID 488918;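 active means mean inhibition above about 50%, limit read from the data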;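 further: plate controls were enzyme with DMSO for no effect and wells without caspase-3 for full effect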
Target sequence (P42574 28-227 limits assumed): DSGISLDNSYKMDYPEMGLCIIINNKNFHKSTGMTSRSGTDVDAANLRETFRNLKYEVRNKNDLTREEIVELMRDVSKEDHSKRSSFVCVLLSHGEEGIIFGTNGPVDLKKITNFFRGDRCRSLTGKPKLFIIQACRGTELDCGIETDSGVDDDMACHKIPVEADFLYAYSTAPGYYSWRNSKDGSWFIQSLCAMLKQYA
Luc interf: luminescence interference (SENP counter-screen) | shares compounds with SENP7 inh | Pre-incubated SENP8/Z-RLRGG-aminoluciferin, luciferase luminescence interference | inhibition, % at 12.5 µM | 6,200 compounds, 39% hits | AID 488919;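 active means mean inhibition above about 50% when retested at one dose, limit read from the data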;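 further: plate controls were DMSO wells with completed reaction for no effect and substrate without enzyme for full effect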
Active calls of the source: *; i = inactive; x = no result shown. This is a sample that favours compounds with a hit; in the whole collection about 3% have one here.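 How the source made its calls, unless noted: active means mean inhibition above about 50% in the one-dose retest (limit read from the data); inactive means the rest.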

SMILES	PPC-1+TRAIL kill	TRAIL sens C8	SENP7 inh	SENP6 inh	SENP8 block-1	SENP8 block-2	SENP8 conf	SENP6 confirm	SENP7 conf	Casp3 SENP sel	Luc interf
O=C(/C=C/c1ccco1)Nc1scc(-c2ccccc2)c1C(=O)O	48.0	54.3*	95.0*	97.8*	-4.4	97.1*	98.1*	98.8*	102.1*	97.9*	97.4*
N/C(=N\OC(=O)c1ccc(F)cc1)c1ccc(Br)cc1	21.1	48.4	17.5	-36.8	2.6	-12.5	x	x	x	x	x
Cc1cccn2cc(-c3ccc(F)cc3)nc12	4.2	18.6	91.1*	92.9*	-112.9	78.3*	11.9	87.2*	98.8*	90.3*	82.2*
O=C1C2C(C(=O)N1/N=C/c1ccc([N+](=O)[O-])o1)C1C=CC2C12CC2 (stereo not given)	14.0	9.6	11.4	16.9	24.9	6.0	x	x	x	x	x
COc1ccc(O)c(-c2cc(-c3cccc(Br)c3)n[nH]2)c1	26.0	14.0	7.5	59.0*	-10.7	24.0	39.8	34.5	69.0*	-0.9	4.7
CC(C)c1cc(C(=O)Nc2cccnc2)no1	-9.7	2.2	63.4*	62.3*	12.6	39.5	61.0*	56.2*	85.7*	88.2*	64.6*
CC(C)c1ccc(Nc2ncccc2C(=O)O)cc1	38.2	21.2	97.8*	94.9*	9.5	95.0*	6.3	5.9	9.7	3.4	4.4
CCn1c(SCC(=O)N/N=C/c2ccccc2OCC(=O)O)nnc1-c1ccccc1	0.3	x	-3.5	69.9*	x	1.4	-3.0	-0.1	-2.6	5.8	7.0
CC1=NN(C(N)=S)C(=O)C1N=Nc1cccc([N+](=O)[O-])c1 (stereo not given)	x	-9.9	76.5*	82.6*	32.5	80.2*	4.2	5.3	-2.2	16.2	6.8
O=C(Nc1scc(-c2ccccc2)c1C(=O)O)c1ccco1	19.2	15.2	44.1	70.7*	-94.3	47.2	62.2*	60.1*	87.3*	83.0*	75.5*
COc1ccc(NCC(=O)N/N=C/C2CCCCC2)cc1	4.5	0.2	7.3	-1.6	21.9	2.2	x	x	x	x	x
COc1cc(C(=O)NCC2(N(C)C)CCCCC2)ccc1OCc1ccccc1	x	2.7	-5.1	-21.0	11.7	-2.7	x	x	x	x	x
C/C(=N\Nc1nc2ccccc2s1)c1cccs1	43.1	66.9*	83.9*	60.2*	-19.3	75.1*	91.5*	91.0*	98.0*	60.3*	30.2
CC(=O)c1cn(Cc2ccccc2)c(=O)[nH]c1=O	32.8	-1.4	-6.5	3.2	-1.4	-3.1	x	x	x	x	x
COc1cc(NC(=O)Cc2cccc3ccccc23)c(C(=O)O)cc1OC	x	3.3	1.6	-3.1	-4.9	2.3	x	x	x	x	x
Cc1cc(C)c(NN=c2c(=O)c3ccccc3c2=O)c(C)c1	0.6	-5.9	32.4	-1.9	21.6	-14.4	x	x	x	x	x
NC1=NC(=Nc2ccc(Cl)cc2)c2ccccc21	-0.5	-4.3	-3.4	13.2	20.2	-20.2	x	x	x	x	x
Cc1c(C(=O)c2ccc(F)cc2F)c2ccccn2c1CCC#N	x	-10.5	26.1	58.2*	-4.5	42.3	10.8	9.0	-4.3	3.8	-0.6
CCOC(=O)/C=C/C(=O)Nc1ccccc1C(=O)NC1CCCCC1	19.7	-2.1	-2.1	9.2	-5.3	5.2	x	x	x	x	x
CCN1/C(=C/c2ccc3ccccc3[n+]2CCCS(=O)(=O)[O-])C=Cc2cc(C)ccc21	x	11.2	x	x	5.0	x	x	x	x	x	x
COc1ccc(NC(=O)/C=C/c2ccc3c(c2)OCO3)cc1	19.8	8.6	79.0*	67.3*	3.9	45.1	28.6	34.5	76.8*	66.6*	71.6*
CCn1c(O)c(C=Nc2ccccc2)sc1=S	-1.0	x	69.7*	80.8*	x	68.8*	44.3	50.9*	95.5*	60.9*	11.2
COc1ccc2oc(C(=O)Nc3nc(C)cs3)c(C)c2c1	x	59.9*	60.8*	46.0	-347.8	43.4	17.0	37.0	72.3*	54.8*	34.0
c1ccc(Nc2nc(-c3cccs3)cs2)nc1	12.6	29.7	82.5*	91.6*	-31.0	93.7*	96.1*	97.3*	102.0*	88.3*	93.9*
COc1cc(-c2nc3ccccc3s2)ccc1O	12.7	8.9	88.7*	94.2*	-272.1	94.1*	95.3*	95.9*	101.5*	87.6*	94.7*
SMILES	PPC-1+TRAIL kill	TRAIL sens C8	SENP7 inh	SENP6 inh	SENP8 block-1	SENP8 block-2	SENP8 conf	SENP6 confirm	SENP7 conf	Casp3 SENP sel	Luc interf
Cc1cccc(NC(=S)NCCc2ccc3c(c2)OCCO3)c1C	16.7	-8.3	-7.8	6.2	7.6	-4.1	x	x	x	x	x
COc1cccc(-c2cc(C(=O)Nc3cc(OC)c(OC)c(OC)c3)no2)c1	27.3	-0.7	-8.2	-20.9	16.6	-4.7	x	x	x	x	x
Cc1ccccc1Nc1nnc(SCC2CCCCO2)s1 (stereo not given)	39.8	41.4	87.1*	90.2*	8.3	76.8*	81.4*	81.5*	96.9*	88.1*	76.9*
O=c1ccc(-c2ccc([N+](=O)[O-])cc2)nn1-c1ccccc1	4.2	-4.1	0.6	-11.8	11.3	3.3	x	x	x	x	x
Cc1ccc(C(=O)O/N=C(\N)c2nonc2N)cc1	-6.6	-4.3	100.9*	97.5*	3.9	97.2*	97.8*	98.3*	101.4*	97.2*	97.2*
CCc1ccc2oc(-c3cc(N)ccc3Cl)nc2c1	43.2	47.0*	95.5*	95.1*	i	92.4*	94.8*	96.7*	101.3*	81.6*	78.5*
COCCn1c(C)cc(C(=O)CSc2nnc(C)s2)c1C	38.6	49.6*	50.4*	46.4	18.8	9.6	40.9	38.3	79.6*	80.8*	56.1*
COc1ccc(N2CCN(C(=S)NCc3ccccc3)CC2)cc1	6.1	0.0	10.7	-9.6	12.4	8.0	x	x	x	x	x
CCOc1ccc(C(=O)Nc2cccc(-c3ccc(N4CCOCC4)nn3)c2)cc1OCC	x	44.2	2.7	3.9	-22.4	-0.5	x	x	x	x	x
CC(C)N(C(=O)CN1C(=O)NC(c2ccccc2)(c2ccccc2)C1=O)C(C)C	x	-8.4	9.5	-24.7	1.2	-0.4	x	x	x	x	x
O=C(Nc1ccccc1)C(=O)Nc1cccnc1	23.0	-10.1	85.8*	76.4*	26.5	68.8*	2.1	25.7	67.4*	73.3*	8.2
COc1ccc(C(=O)N/C(=C\c2ccc(Cl)cc2)C(=O)NCc2ccncc2)cc1	x	-23.9	x	x	0.2	x	x	x	x	x	x
CN(C(=O)COC(=O)C1CCN(S(=O)(=O)c2c(Cl)cccc2Cl)CC1)C1CCCCC1	x	11.7	2.4	2.9	4.4	-2.1	x	x	x	x	x
